Laboratory results published in the supplement of paper PMC9694430.

Tests used:
Assay in all cases: thermal shift delta Tm vs DMSO control; higher = stronger stabilization (binding)
Settings in all cases: 12.5 µM; protein concentration 2 µM
LOC_OS02G45750-cb003 = tested on: LOC_OS02G45750-cb003
Method in brief: (§1)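 Compounds dissolved in DMSO were added to purified rice kinase domain constructs, which had been expressed in E. coli, for differential scanning fluorimetry. Each well held 19.5 μl of 2 μM kinase in 100 mM potassium phosphate pH 7.5, 150 mM NaCl, 10% glycerol and 5 × SYPRO Orange. Fluorescence was followed from 25°C to 95°C at a rate of 0.05°C/s. Shifts in Boltzmann-fitted melting temperature are triplicate means relative to DMSO-only protein.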

LOC_OS02G54510-cb004 = tested on: LOC_OS02G54510-cb004
Method in brief: as §1

LOC_OS03G04050-cb001 = tested on: LOC_OS03G04050-cb001
Method in brief: as §1

LOC_OS03G12390-cb001 = tested on: LOC_OS03G12390-cb001
Method in brief: as §1

LOC_OS03G27990-cb004 = tested on: LOC_OS03G27990-cb004
Method in brief: as §1

LOC_OS03G50450-cb001 = tested on: LOC_OS03G50450-cb001
Method in brief: as §1

LOC_OS03G50810-cb003 = tested on: LOC_OS03G50810-cb003
Method in brief: as §1

LOC_OS04G35114-cb001 = tested on: LOC_OS04G35114-cb001
Method in brief: as §1

LOC_OS04G38480-cb003 = tested on: T1, LOC_OS04G38480-cb003
T1 sequence (whole entry): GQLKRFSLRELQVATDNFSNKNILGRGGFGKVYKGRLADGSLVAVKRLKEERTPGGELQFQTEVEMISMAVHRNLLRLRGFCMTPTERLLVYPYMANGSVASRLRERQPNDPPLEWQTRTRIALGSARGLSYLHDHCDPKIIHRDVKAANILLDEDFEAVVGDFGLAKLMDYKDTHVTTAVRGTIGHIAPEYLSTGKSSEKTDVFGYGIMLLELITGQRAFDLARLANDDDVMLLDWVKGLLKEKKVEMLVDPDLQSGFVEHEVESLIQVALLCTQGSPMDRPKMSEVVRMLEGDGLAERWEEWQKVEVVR
Method in brief: as §1

LOC_OS04G41100-cb001 = tested on: T2, LOC_OS04G41100-cb001
T2 sequence (whole entry): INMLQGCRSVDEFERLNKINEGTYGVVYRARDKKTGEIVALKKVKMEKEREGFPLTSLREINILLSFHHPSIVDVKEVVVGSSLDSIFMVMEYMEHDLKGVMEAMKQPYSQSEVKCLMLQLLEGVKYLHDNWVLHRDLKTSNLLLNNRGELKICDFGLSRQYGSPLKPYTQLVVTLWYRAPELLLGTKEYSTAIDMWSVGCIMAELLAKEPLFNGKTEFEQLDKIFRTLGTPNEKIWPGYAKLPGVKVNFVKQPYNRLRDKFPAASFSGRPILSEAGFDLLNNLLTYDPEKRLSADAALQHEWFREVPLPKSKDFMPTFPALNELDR
Method in brief: as §1

Row | SMILES | thermal shift delta Tm (LOC_OS02G45750-cb003) [°C] | thermal shift delta Tm (LOC_OS02G54510-cb004) [°C] | thermal shift delta Tm (LOC_OS03G04050-cb001) [°C] | thermal shift delta Tm (LOC_OS03G12390-cb001) [°C] | thermal shift delta Tm (LOC_OS03G27990-cb004) [°C] | thermal shift delta Tm (LOC_OS03G50450-cb001) [°C] | thermal shift delta Tm (LOC_OS03G50810-cb003) [°C] | thermal shift delta Tm (LOC_OS04G35114-cb001) [°C] | thermal shift delta Tm (LOC_OS04G38480-cb003) [°C] | thermal shift delta Tm (LOC_OS04G41100-cb001) [°C]
1 | CC#CC(=O)Nc1ccc2ncnc(Nc3cccc(Br)c3)c2c1 | -0.66 | 0.79 | 0.48 | 0.54 | 0.39 | -0.04 | 1.24 | 3.68 | 1.41 | 0.03
2 | O=C(O)[C@]1(Cc2cccc(Nc3nccs3)n2)CC[C@@H](Oc2cccc(Cl)c2F)CC1 | 1.57 | 4.63 | 0.19 | 7.89 | 0.23 | 1.68 | 2.52 | 9.74 | 4.53 | 0.24
3 | CNC(=O)c1cc(COc2nnc(Nc3ccc(Cl)cc3)c3ccoc23)ccn1 [Telatinib] | 0.27 | 0.15 | 0.24 | -0.25 | 0.21 | 0.19 | 0.38 | 0.7 | 1.95 | 1.53
4 | Cc1ccc(C(=O)Nc2cccc(C(F)(F)F)c2)cc1Nc1nc(-c2cccnc2)nc2c1cnn2C | 0.71 | 1.84 | 0.36 | 1.07 | 0.25 | 0.79 | 0.32 | 0.29 | 0.47 | 0.58
5 | c1cc(-c2cnn3cc(-c4ccc(OCCN5CCCCC5)cc4)cnc23)ccn1 [Dorsomorphin 2HCl] | 15.2 | 0.73 | 0.67 | 1.8 | 9.39 | 1.81 | 7.51 | 9.17 | 3.72 | 3.16
6 | CN(c1ccccc1CNc1nc(Nc2ccc3c(c2)CC(=O)N3)ncc1C(F)(F)F)S(C)(=O)=O | 11.6 | 1.85 | 0.4 | 6.91 | 2.93 | 3.16 | 5.31 | 5.87 | 3.54 | 2.86
7 | CNS(=O)(=O)C[C@H]1CC[C@H](N(C)c2[nH]cnc3nccc2-3)CC1 [Oclacitinib] | 3.43 | 0.36 | 0.63 | 1.78 | 1.09 | 1.35 | 1.01 | 1.87 | 0.99 | 0.23
8 | CCN1/C(=C/C(C)=O)Sc2ccc(OC)cc21 | 0.78 | 0.02 | 0.22 | 0.14 | 0.03 | 0.66 | 0.32 | 0.67 | 0.6 | 0.55
9 | Cc1nc(Nc2ncc(C(=O)Nc3c(C)cccc3Cl)s2)cc(N2CCN(CCO)CC2)n1 [Dasatinib] | 10.7 | 14 | 0.29 | 0.81 | 1.34 | 0.06 | 3.61 | 5.79 | 1.57 | 0.77
10 | Cn1cnc2c(F)c(Nc3ccc(Br)cc3F)c(C(=O)NOCCO)cc21 | 0.6 | 0.05 | 0.71 | 0.19 | 0.4 | 0.43 | 0.44 | 0 | 1.48 | 0.46
11 | CNc1nc(Nc2cn(C(C)(C)C#N)nc2C)ncc1C(F)(F)F | 0.99 | 0.1 | 0.32 | 0.28 | 0.39 | 0.78 | 0.62 | 1.36 | 1.34 | 0.22
12 | O=C(O[C@@H]1Cc2c(O)cc(O)cc2O[C@@H]1c1cc(O)c(O)c(O)c1)c1cc(O)c(O)c(O)c1 [(-)-Epigallocatechin Gallate] | -1.81 | -0.12 | 0.68 | -1.02 | 0.05 | -0.27 | -1.51 | -2.2 | 2.43 | 1.15
13 | CC(C)(O)CNc1ncc(-c2ccnc(Nc3ccnc(Cl)c3)n2)c(CC2CC2)n1 | 2.85 | 0.6 | 0.19 | -0.18 | 0.11 | 0.3 | 0.65 | 3.2 | 1.45 | 0.65
14 | CC(C)(C)c1cnc(CSc2cnc(NC(=O)C3CCNCC3)s2)o1 | 0.84 | 0.08 | 0.58 | 0.18 | 0.11 | 0.05 | 0.57 | 0.29 | 0.55 | 10.7
15 | CCn1c(C(=O)N(C2CC2)C2CC2)cc2c3c(ncn3C)c(Nc3cc(C)n(C)n3)nc21 | 1.23 | 0.33 | 0.44 | 1.55 | 0.13 | 0.66 | 1.38 | 2.5 | 1.2 | 0.58
16 | Nc1ncnc2c1c(-c1cnc3[nH]ccc3c1)nn2C1CCCC1 | 2.27 | 3.34 | 0.54 | 5.27 | 1.19 | 0.86 | 0.88 | 4.32 | 1.28 | 0.51
17 | O=C(NC[C@H](O)CO)c1ccncc1Nc1ccc(I)cc1F | 0.45 | 0.09 | 0.21 | -0.04 | 0.19 | 0.42 | 0.09 | 0.79 | 0 | 0.62
18 | CN1c2ccccc2C(=O)Nc2cnc(Nc3ccc(N4CCC(O)CC4)cc3)nc21 | 5.71 | 2.78 | 0.24 | 2.56 | 1.24 | -0.12 | 2.29 | 3.85 | 3.65 | 0.15
19 | CN1CCC(CNc2ccc3ncc(-c4cccc(OC(F)(F)F)c4)n3n2)CC1 [SGI-1776 free base] | 3.47 | 0.36 | -0.12 | 0.16 | 0.31 | 0.18 | 3.02 | 4.33 | 1.08 | 0.53
20 | FC(F)(F)c1ccc(CNc2ccc(Cc3c[nH]c4ncc(Cl)cc34)cn2)cn1 [Pexidartinib (PLX3397)] | 6.87 | 0.69 | 0.27 | 2.08 | 0.52 | 0.54 | 1.63 | 9.82 | 4.16 | 0.51
